From PubChem
KKLEB cytotox = counter-screen for CF NF-kB inhibitors: cytotoxicity; KKLEB CF airway cells viability, ATPlite luminescence, overnight; hits give low values; cells stimulated with P. aeruginosa culture filtrate; activity change (cytotoxicity), % at 5 µM; actives 0.36% (n = 360,000); AID 602141;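 active means corrected activity change at or below -50% at 5 µM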
TRPM1 prom inh = MITF TRPM1 promoter inhibition in SK-MEL-5 cells. SK-MEL-5 TRPM1 promoter luciferase, 24 h. inhibition, % at 12.5 µM. actives 0.83% (n = 330,000). AID 488899;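 active means mean inhibition across replicates of 60% or more, whatever share of single replicates reaches that level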
HIF-2a inh = inhibitors of HIF-2a | 786-0 RCC cells HIF-2a reporter, luciferase luminescence, overnight | inhibition, % at 18.8 µM | actives 0.72% (n = 360,000) | AID 624352;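 active means inhibition of the luminescence signal of 40% or more relative to plate controls, in a single-dose primary screen at 18.75 µM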
CF NFkB block = inhibitors of cystic fibrosis induced NF-kB; KKLEB NF-kB-GFP reporter, PAF-induced, GFP fluorescence overnight; inhibition, % at 5 µM; actives 0.86% (n = 360,000); AID 588850;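 active means at least 50% inhibition at 5 µM, scaled per plate between neutral and stimulator controls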;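 further: PAF is a Pseudomonas aeruginosa culture filtrate used as stimulus; plate controls were PAF-stimulated DMSO wells for no effect and unstimulated DMSO wells for full effect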
Peg3 promoter = Peg3 promoter activity inhibition. actives 1.7% (n = 360,000). HeLa PEG-Prom luciferase reporter, luminescence, overnight. inhibition, % at 20 µM;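 active means inhibition of at least 50% at 20 µM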
Shn3 3UTR inh = reduces Shn3 3'UTR luciferase signal in osteoblasts; inhibition, % at 12.5 µM; Clone20 osteoblast Shn3 3'UTR firefly luciferase, 24 h; AID 588674; actives 0.52% (n = 360,000);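 active means mean inhibition of at least 75% with every replicate also reaching 75%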;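 further: 0% = median of neutral control wells and 100% = pilot-screen positive control compound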
Numbers without * were called inactive. Compounds with a hit are over-represented: about 2.7% of the library has one in this group of screens.

Screening CCCCC(=O)Nc1ccc(NCc2ccc(C)s2)cc1 returned KKLEB cytotox -9.1, TRPM1 prom inh -2.3, HIF-2a inh -20.1, CF NFkB block 9.5, Peg3 promoter -20.9 and Shn3 3UTR inh 10.1.
`CC(NC1=CC(=O)c2cccnc2C1=O)C(O)c1ccccc1` (configuration not stated) gave KKLEB cytotox -31.8, TRPM1 prom inh 110.0*, HIF-2a inh 19.3, CF NFkB block 79.9*, Peg3 promoter 27.9 and Shn3 3UTR inh -12.2.
Screening COc1cccc(C2Nc3ccc4ccccc4c3C3=C2C(=O)CCC3)c1O (configuration not stated) returned KKLEB cytotox -12.2, TRPM1 prom inh 64.4*, HIF-2a inh 11.8, CF NFkB block -3.6, Peg3 promoter 15.3 and Shn3 3UTR inh 15.8.
`COc1ccc(C(=O)NNC(=O)c2cccc(S(=O)(=O)N3CCOCC3)c2)cc1` gave KKLEB cytotox 11.9, TRPM1 prom inh -1.0, HIF-2a inh 5.0, CF NFkB block -4.5, Peg3 promoter 5.7 and Shn3 3UTR inh 95.9*.
CC(C)c1cc(CNC(=O)C2CCC(=O)N(Cc3ccccc3F)C2)on1 (configuration not stated) was read as KKLEB cytotox 0.3, TRPM1 prom inh -2.0, HIF-2a inh 4.1, CF NFkB block 7.2, Peg3 promoter -9.5 and Shn3 3UTR inh -15.5.
Screening CNc1cccnc1C=NNC(N)=S returned KKLEB cytotox -4.1, TRPM1 prom inh 46.5, HIF-2a inh 3.7, CF NFkB block -16.8, Peg3 promoter 34.4 and Shn3 3UTR inh 93.9*.
Screening Cc1ccc(S(=O)(=O)/N=C2\C=C(Nc3ccc(O)cc3)C(=O)c3ccccc32)cc1 returned KKLEB cytotox -80.2*, TRPM1 prom inh 98.7*, HIF-2a inh 70.5*, CF NFkB block 83.1*, Peg3 promoter 105.3* and Shn3 3UTR inh 97.3*.
Screening COc1cccc(CN(C)C(=O)c2cccc(S(=O)(=O)N3CCN(c4ccccc4)CC3)c2)c1 returned KKLEB cytotox -2.5, HIF-2a inh 11.3, CF NFkB block -19.2, Peg3 promoter 26.4 and Shn3 3UTR inh 85.4*.
Screening CSCc1ccc(C(=O)N2CCC(N3CCC(C(=O)NC(C)C)CC3)CC2)o1 returned KKLEB cytotox -1.8, TRPM1 prom inh -6.9, HIF-2a inh 10.0, CF NFkB block 8.2, Peg3 promoter -12.3 and Shn3 3UTR inh -35.4.
Screening COc1cnc(-c2ccccn2)nc1N(C)c1ccccc1 returned KKLEB cytotox -17.3, TRPM1 prom inh 18.2, HIF-2a inh -172.7, CF NFkB block -2.6, Peg3 promoter -50.1 and Shn3 3UTR inh 88.6*.
For O=C(O)c1ccc(Nc2nc3ccccc3nc2NS(=O)(=O)c2cccs2)cc1 the results were KKLEB cytotox 5.7, TRPM1 prom inh -12.3, HIF-2a inh -2.2, CF NFkB block -6.8, Peg3 promoter 7.6 and Shn3 3UTR inh -29.2.
Screening COc1ccc(C(=O)N2CCCc3ccccc32)cc1OC returned KKLEB cytotox 2.7, TRPM1 prom inh -15.6, HIF-2a inh 19.4, CF NFkB block 26.6, Peg3 promoter 11.3 and Shn3 3UTR inh 1.3.
`CCCCn1c(C23CC4CC(CC(C4)C2)C3)n[nH]c1=S` gave KKLEB cytotox 0.3, TRPM1 prom inh -2.7, HIF-2a inh 21.3, CF NFkB block 6.2, Peg3 promoter 14.5 and Shn3 3UTR inh 10.5.
COc1ccc2c(-c3ccc(OCCN4CCOCC4)cc3)c(-c3ccccc3OC)sc2c1 was read as KKLEB cytotox -22.4, TRPM1 prom inh -9.2, HIF-2a inh 5.3, CF NFkB block -2.5, Peg3 promoter -8.8 and Shn3 3UTR inh 1.6.
Screening COc1ccccc1C1=NOC(Cn2c(NCCOCCO)nc3c2c(=O)n(C)c(=O)n3C)C1 (configuration not stated) returned KKLEB cytotox -7.2, TRPM1 prom inh -5.9, HIF-2a inh 12.5, CF NFkB block 4.9, Peg3 promoter 3.8 and Shn3 3UTR inh 14.1.
For CN(C)CCCN(C(=O)c1ccc2c(c1)CCCC2)c1nc2ccc(Cl)cc2s1 the results were KKLEB cytotox -23.8, TRPM1 prom inh -17.0, HIF-2a inh -4.2, CF NFkB block 11.0, Peg3 promoter 107.7* and Shn3 3UTR inh 19.5.
Screening COCCn1cnnc1SCC(=O)Nc1ccc(N2CCCCC2)cc1 returned KKLEB cytotox 15.7, TRPM1 prom inh -7.0, HIF-2a inh -26.7, CF NFkB block -28.7, Peg3 promoter -7.8 and Shn3 3UTR inh -12.4.
Screening CC(=O)Oc1cc2c3c(c1)/C(=C1/SC(=S)NC1=O)C(=O)N3C(C)(C)C=C2C returned KKLEB cytotox 10.8, TRPM1 prom inh 1.1, HIF-2a inh -21.9, CF NFkB block 52.2*, Peg3 promoter -39.6 and Shn3 3UTR inh 0.8.
C/C(=N\NC(=O)C1CC1)c1ccc(Cl)c(Cl)c1 was read as KKLEB cytotox 2.5, TRPM1 prom inh -20.6, HIF-2a inh -101.6, CF NFkB block 10.5, Peg3 promoter -51.0 and Shn3 3UTR inh -2.7.
Screening NS(=O)(=O)c1ccc(CNC(=O)c2cc(-c3cccs3)nc3ccccc23)cc1 returned KKLEB cytotox 1.7, TRPM1 prom inh 6.8, HIF-2a inh 0.6, CF NFkB block -25.2, Peg3 promoter 31.3 and Shn3 3UTR inh 5.2.
`Cc1ccc(C(=O)NNC(=O)CSc2nnc3c(n2)[nH]c2ccc(F)cc23)cc1` gave KKLEB cytotox -5.7, TRPM1 prom inh 13.7, HIF-2a inh 4.7, CF NFkB block -16.2, Peg3 promoter 55.1* and Shn3 3UTR inh 2.6.
Screening O=C(NCC1CCN(Cc2ccc(Cl)cc2)CC1)C1CCCN(c2ncnc3c2nc2n3CCCCC2)C1 (configuration not stated) returned KKLEB cytotox -2.2, TRPM1 prom inh 27.2, HIF-2a inh 16.1, CF NFkB block 8.6, Peg3 promoter 51.5* and Shn3 3UTR inh 25.5.
Screening Cc1cccc(NC2=C/C(=N/S(=O)(=O)c3cccs3)c3ccccc3C2=O)c1 returned KKLEB cytotox -64.6*, TRPM1 prom inh 102.3*, HIF-2a inh 7.2, CF NFkB block 93.2*, Peg3 promoter 45.2 and Shn3 3UTR inh 93.4*.
For COC(=O)[C@@]1(C)[C@H]2C(=O)N(Cc3ccccc3)C(=O)[C@H]2[C@H]2CN=C(SCC(=O)c3ccccc3)N21 the results were KKLEB cytotox 9.6, TRPM1 prom inh -5.0, HIF-2a inh -12.3, CF NFkB block -2.0, Peg3 promoter -30.8 and Shn3 3UTR inh -17.7.
For CN(c1ccccc1C(=O)N1CCN(c2ccccc2F)CC1)S(=O)(=O)c1ccccc1 the results were KKLEB cytotox -16.6, TRPM1 prom inh 0.3, HIF-2a inh 15.6, CF NFkB block 25.1, Peg3 promoter 7.7 and Shn3 3UTR inh 4.5.
COc1ccc(/C=C/C(=O)NC(=S)NNC(=O)c2cnccn2)cc1 was read as KKLEB cytotox -11.8, TRPM1 prom inh 46.6, HIF-2a inh 0.5, CF NFkB block 39.8, Peg3 promoter 52.3* and Shn3 3UTR inh 93.7*.
